Hits are enriched below; roughly 4.6% of the tested compounds scored in any of these assays.
D1 antagonist: Antagonist of Human D 1 Dopamine Receptor: qHTS | HEK293 TREx D1 cells, calcium flux, dopamine EC80; active compounds read low | activity change, negative = inhibition, % at 10 µM | AID 504652, 2011 | 3.2% of 360,000 active | D(1A) dopamine receptor (Homo sapiens), P21728; in the data active = activity change below about -30%; note: % is set by controls: 0 for no effect and ±100 for the full control effect
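HEK293 T-REx cells expressing inducible, force-coupled D1 receptor; no-wash Ca dye, 30–90 min RT. Cmpd → 180 s read at 1 Hz → EC80 DA → 180 s read.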
TRHR agonist: qHTS for Small Molecule Agonists and Allosteric Enhancers of Human TRH Receptor: Primary Screen for Agonists; TRHR cells, calcium flux fluo-8, FDSS agonist mode; activation, % at 2 µM; 0.18% of 360,000 active; AID 493084, 2011; note: 0% is about no effect
Target sequence (P34981 whole entry, looked up): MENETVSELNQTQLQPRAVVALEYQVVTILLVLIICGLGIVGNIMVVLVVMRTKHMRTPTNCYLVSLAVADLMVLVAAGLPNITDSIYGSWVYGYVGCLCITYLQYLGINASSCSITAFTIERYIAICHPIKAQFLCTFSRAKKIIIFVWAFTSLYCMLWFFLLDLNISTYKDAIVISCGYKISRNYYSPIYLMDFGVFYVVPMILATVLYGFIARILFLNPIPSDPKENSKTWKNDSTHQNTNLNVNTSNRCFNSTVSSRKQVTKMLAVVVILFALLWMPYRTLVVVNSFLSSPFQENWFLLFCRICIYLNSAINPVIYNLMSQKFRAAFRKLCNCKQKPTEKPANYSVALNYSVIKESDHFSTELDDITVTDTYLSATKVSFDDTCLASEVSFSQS
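In this calcium-flux screen, cells bearing human TRHR are dye-loaded with fluo-8, baselined for 10 cycles, then exposed to library compounds; positive kinetic calcium responses during the agonist phase mark hits, with TRH as control.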
TRHR PAM: qHTS for Small Molecule Agonists and Allosteric Enhancers of Human TRH Receptor: Primary Screen for Enhancers; Thyrotropin-releasing hormone receptor (Homo sapiens), P34981; TRHR cells, fluo-8 calcium fluorescence, EC20 TRH enhancement; enhancement, % at 2 µM; 0.66% of 360,000 active; AID 493056, 2011; in the data active = enhancement above about 30%; note: 0% is about no effect
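TRHR-expressing cells loaded with fluo-8 calcium dye were read kinetically (ex 480/em 530) during compound addition, then stimulated with an EC20 of TRH (10 nM final). Enhancement of the Gq-mediated intracellular calcium response was scored.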
D1 agonist: Allosteric Agonists of the Human D1 Dopamine Receptor: qHTS; D(1A) dopamine receptor (Homo sapiens), P21728; HEK293 T-REx D1 cells, calcium flux, agonist mode; activation, % at 2 µM; 1% of 360,000 active; note: 0% is about no effect
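Inducible HEK293 T-REx D1 cells, force-coupled to calcium signalling, were plated at 4000 cells/well with tetracycline and held overnight at 30 C. After no-wash calcium dye loading, compound-evoked calcium rise over 180 s flagged agonists.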
D1 potentiator: Potentiators of Human D1 Dopamine Receptor: qHTS. D(1A) dopamine receptor (Homo sapiens), P21728. HEK293 TREx D1 cells, calcium flux, dopamine EC20 potentiation. potentiation, % at 10 µM. 0.036% of 360,000 active. AID 504651, 2011; in the data active = potentiation above about 30%; note: 0% is about no effect
* = called active by the depositor; · = no result given. Cut-off read from the data, not from the text of the source, unless noted: active = activation above about 30%; inactive = the rest.

SMILES	D1 antagonist	TRHR agonist	TRHR PAM	D1 agonist	D1 potentiator
FC(F)Oc1ccc(-c2csc(=Nc3cccnc3)n2CC2CCCO2)cc1 (stereo unspecified)	-31*	0	-6	15	-2
O=C(O)Cc1sc(N/N=C\c2ccncc2)nc1-c1ccccc1	-4	23	1	31*	-7
CCOc1ccc2c(c1)nc(C)n2C	-47*	0	2	1	-8
CCOC(=O)N1CCN(c2c(Nc3cc(C)[nH]n3)c(=O)c2=O)CC1	24	0	35*	3	·
COc1cc2c(cc1OC)C(c1ccc(F)cc1)N(c1ccc(F)cc1)C(=O)C2 (stereo unspecified)	0	1	-6	1	-1
Cc1ccc(C(=O)NCCCNc2ccccc2[N+](=O)[O-])cc1	-44*	-1	7	1	-7
COc1ccc(Cl)cc1NC(=O)C(=O)NCc1ccncc1	-38*	-2	28	2	-13
Cc1noc(C)c1CSCC(=O)Nc1nc(-c2ccc(F)c(F)c2)cs1	-43*	0	-9	16	-11
O=[N+]([O-])c1ccc(O)c(N=Cc2sc3ccccc3c2O)c1	16	17	-1	27	2
O=C(CN1C(=O)C2C3CCC(C3)C2C1=O)OCC(=O)c1cccc([N+](=O)[O-])c1 (stereo unspecified)	-33*	0	-1	14	-6
CCNc1nc(NCC)n2c(SCC(=O)Nc3ccc(F)cc3)nnc2n1	7	0	1	1	2
CCN(CCO)Cc1csc2ccccc12	-38*	0	-1	5	-2
C=CCN1C2CCCC1CC(NC(=O)Nc1cc(C)cc(C)c1)C2 (stereo unspecified)	-7	0	-1	5	-6
COc1ccc(CCNC(=O)c2cc(-c3ccccn3)nc3ccccc23)cc1	-35*	0	-1	0	-4
Cc1ccc(CN(Cc2ccco2)C(=O)COc2ccc(C)c(C)c2)cc1	-29	1	-9	10	-3
COC(=O)c1cc(S(=O)(=O)N2CCN(c3ccc(C(C)=O)cc3)CC2)c[nH]1	-32*	0	2	5	1
COc1ccccc1N1CCN(C2CCCN(Cc3cccc(O)c3)C2)CC1 (stereo unspecified)	-50*	0	3	-1	1
COc1ccc2nc(C)cc(Nc3ccccc3O)c2c1	-35*	1	-3	-1	-5
CCC1CCC(C(=O)NC(C(=O)Nc2cccc(OC)c2)C(C)C)CC1 (stereo unspecified)	-32*	0	-9	4	-1
CCN(CC)CCCNC(=O)Cc1csc2nc(-c3ccc(Cl)cc3)cn12	2	1	8	0	-2
CCCC(=O)c1ccc(N2CCN(C(=O)c3cccs3)CC2)c(F)c1	-12	0	7	3	-4
Cc1cccc(/C=C2\Sc3ccc(C(=O)N4CCCCC4)cc3N(C)C2=O)c1	-38*	0	3	3	0
CNC(=S)N(CCO)Cc1cc2cc3c(cc2[nH]c1=O)OCCO3	14	0	10	3	-1
COc1ccc(C2=NS(=O)(=O)N(C)C(C(=O)Nc3cc(C)ccc3O)=C2)cc1OC	-9	0	-1	1	-8
CN1CCN(C(=O)C2=C[C@@H](c3ccccc3)C[C@@H](OCCCCO)O2)CC1	-3	0	-1	-2	-4
CCOC(=O)C1(CCCc2ccccc2)CCN(CCCn2cccn2)CC1	-8	0	8	37*	-1
COc1ccc2c(c1)nc(SCC(=O)C(C)(C)C)n2C	-13	0	-15	-1	-4
COc1ccc(C)cc1NC(=O)c1cc(S(=O)(=O)NC2CCCCCC2)ccc1F	-12	0	5	3	-2
CCCNC(=S)Nc1ccc(Oc2ccccc2)cc1	-30	0	-2	5	-3
Cc1csc(NC(=O)CSc2ccc(-c3ccccn3)nn2)n1	-98*	-1	2	-3	1

Compound activity deposited in PubChem BioAssay by National Center for Advancing Translational Sciences (NCATS).
